Usually AC50 stands for the midpoint of the concentration-response curve, whichever way the signal moves.

The source made the active and inactive calls. The calls were made as follows: active = hit-call score of the fitted dose curve at least 0.9, where 1 is the maximum; inactive = score below 0.9.

Among the data in PubChem BioAssay (EPA / NIEHS) are outcome and AC50 values, retold here.

A short description of the assay: ATG_ISRE_CIS: Attagene CIS-FACTORIAL HepG2 Assay for human Interferon Regulatory Factor 1 (IRF1) binding to an Interferon-Stimulated Response Element (ISRE) (AID 2282948). The following applies: HepG2 ISRE cis-reporter (Attagene), mRNA transcription readout; actives raise or lower the signal. Here is the method:
ATG_CIS is a cell-based, multiplexed-readout assay that uses HepG2, a human liver cell line, with measurements taken at 24 hours after chemical dosing in a 24-well plate.ATG_ISRE_CIS is one of 52 assay component(s) measured or calculated from the ATG_CIS assay. It is designed to make measurements of mRNA induction, a form of inducible reporter, as detected with fluorescence intensity signals by Reverse transcription polymerase chain reaction (RT-PCR) and Capillary electrophoresis technology.Data from the assay component ATG_ISRE_CIS was analyzed into 1 assay endpoint. This assay endpoint, ATG_ISRE_CIS, was analyzed with bidirectional fitting relative to DMSO as the negative control and baseline of activity. Using a type of inducible reporter, measures of mRNA for gain or loss-of-signal activity can be used to understand the reporter gene at the transcription factor-level as they relate to the gene IRF1. Furthermore, this assay endpoint can be referred to as a primary readout, because this assay has produced multiple assay endpoints where this one serves a reporter gene function. To generalize the intended target to other relatable targets, this assay endpoint is annotated to the dna binding intended target family, where the subfamily is interferon regulatory factors.
Human liver HepG2 cells are transiently transfected with multiple reporter transcription units (MRTUs) in 6-well plates using FuGene 6 reagent (Roche; 3 ml FuGene/1 mg DNA). The MRTU constructs are regulated by a cis-regulating element (promoter). […] A major difference between the CIS and TRANS system is that in CIS activities of endogenous TFs are measured, whereas the TRANS assay evaluates changes in activities of exogenous, chimeric NR-Gal4 proteins. […] At the end of 24 hour incubation, total RNA was isolated using TriZol reagent (Invitrogen). The isolated RNA is then reverse-transcribed using oligo(dT) primer and Mo-MLV reverse transcriptase (Invitrogen) with DNAse I (Ambion) treatment for 30 min. The one-tenth of the produced cDNA was amplified by PCR using Taq DNA polymerase (Invitrogen) and two reporter sequence-specific primers. The PCR products were fluorescently labeled by primer extension with 6-arboxyfluorescein (6-FAM) 5'-labeled reporter sequence-specific primer (2 min at 95 C, 20 s at 68 C and 10 min at 72 C) and these products were digested with 5U of HpaI (New England Biolabs) for 2h at 37 C. The fragments were purified using Qiaquick PCR columns (Qiagen), analyzed on an ABI 3130xL genetic analyzer (Applied Biosystems) with peak positions identified by using a set of X-rhodamine (ROX)-labeled MapMarker1000 molecular weight standards (BioVentures). The raw capillary electrophoresis data was processed using Attagraph software (Attagene).
Turning to `CC(=O)C(C)C`, the molecule was classed as inactive. With `CCCCCCCCCC[N+](C)(CCCCCCCCCC)CCC[Si](OC)(OC)OC`, the AC50 was 17.4 µM (active).

`Cc1ccc([N+](=O)[O-])cc1N`: the call was inactive. In the case of `CC(C)C(=O)OCCOc1ccccc1`, the call was inactive. `C=CC(=O)O[C@H]1C[C@@H]2CC[C@@]1(C)C2(C)C`: the result was inactive. As to `Nc1ccc(C(=O)OCCCOC(=O)c2ccc(N)cc2)cc1`, the molecule was classed as inactive. In the case of `C1CNCCN1`, the call was inactive. In the case of `Clc1cc(Cl)c(Cl)c(Cl)c1Cl`, the outcome was inactive. Still for that read-out and setting: for `CCOC(=O)OC(=O)OCC` the value was “inactive”. Regarding `O=C1CCCCC1C1CCCCC1` (stereo not given), the molecule was called inactive. As for `CC1(C)C(=O)N(CO)C(=O)N1CO`, the molecule was called inactive.

As for `C=CC(C)(CCC=C(C)C)OC(=O)C=Cc1ccccc1` (stereo not given), the molecule was classed as inactive. As to `C=C(C)C(=O)OCC(O)COc1ccc(C(C)(C)c2ccc(OCC(O)COC(=O)C(=C)C)cc2)cc1` (stereo not given), the AC50 is 27 µM (active).

Take `O=C1CCCCCCCCCCCN1`: the molecule was called inactive. Regarding `CCC1(C)C(=O)N(Cl)C(=O)N1Cl` (stereo not given), the AC50 is 49.4 µM (active). Consider `CCCCc1ccc(Cl)cc1`, for which the result was inactive.

Regarding `CCCC(C)C(=O)OCC` (stereo not given), the outcome was inactive.

For `CC1(C)CCC[C@]2(C)[C@H]3CC(=O)O[C@]3(C)CC[C@@H]12`, the outcome was inactive. The same measure, in the same setting: for `CC1OC(=O)C(C)OC1=O` (stereo not given) the value was “inactive”; for `COc1cc(C)ccc1O`, “inactive”; for `O=C(Cl)c1ccc(C(=O)Cl)cc1`, “inactive”. Same read-out and setting: the same measure for `CCCCCCCCCCCCCCCCCCOS(=O)(=O)O`: “inactive”; for `[Cl][Eu]([Cl])[Cl]`: “inactive”; for `C=C(C)C(=O)OCCOC(=O)C(=C)C`: “inactive”. The same measure, in the same setting: the same measure for `CCCCCCCCCCCCCc1ccccc1`: “inactive”; for `CC1CC(=O)CC(C)(C)C1` (stereo not given): “inactive”; for `CCOB(OCC)OCC`: “inactive”.

With `CCN(CC)c1cccc(C)c1`, the result was inactive. Take `CCCCCCCCC(CO)CCCCCC` (stereo not given): the outcome was inactive. Same read-out and setting: for `CCOC(=O)c1ccccc1C` the value was “inactive”.

For the molecule `CC(C)(c1ccccc1)c1ccc(Nc2ccc(C(C)(C)c3ccccc3)cc2)cc1`, the result was inactive. On to `COc1ccc(-c2coc3cc(O)cc(O)c3c2=O)cc1`, for which the molecule was called inactive. In the case of `NC(=O)Nc1ccccc1`, the molecule was called inactive.

For `C=CC(=O)OCCCCCCCCCC`, the molecule was called inactive.

`C=CCCCCCCCCOC(C)=O`: the call was inactive. Still for that read-out and setting: for `Cn1ccnc1` the value was “inactive”. For `CCCC=C(C=O)CC`, the molecule was called inactive. The same measure, in the same setting: the same measure for `COC(=O)c1ccc(C(=O)OC)c(C(=O)OC)c1`: “inactive”; for `C=CC(=O)NC(C)(C)C`: “inactive”. For the molecule `CCOC(=O)c1ccc(C)cc1`, the result was inactive.
